Where a name gives a salt, the structure may show the parent alone. ± gives the standard deviation of the averaged measurements.
System: Toxoplasma gondii RH (in HFF)
Test: parasite growth relative to the screen mean (all compounds = 100%); higher = less inhibition of parasite growth
Settings: 5 µM; 72 h; oxygen 21 %
Procedure, shortened: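 Parasite growth was reported relative to the screen mean. In that scale, the mean of all compounds equals 100%, and values are averaged over two screens. Compounds from 10 mM DMSO stocks were pin-transferred to 5 µM final onto confluent human foreskin fibroblasts in 96-well plates, infected within 2 h with RH β-Gal–GFP Toxoplasma (MOI 1:5) and grown 72 h at 21% O2, with parasite number read by a CPRG β-Gal assay against in-plate standard curves. Uninfected host-cell viability was checked with CellTiter-Blue.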

Structure (SMILES) | parasite growth [%]
COc1ccc(C[C@H]2NC[C@H](O)[C@H]2OC(C)=O)cc1 [Anisomycin] | < 0
O=C(CCCN1CCC2(CC1)C(=O)N(Cc1cccc(F)c1)CN2c1ccccc1)c1ccc(F)cc1 [3'-Fluorobenzylspiperone maleate] | < 0
C(=C\c1ccccc1)/CN1CCN(CCOC(c2ccccc2)c2ccccc2)CC1 | 16.2 ± 8.1
N[C@@H]1C[C@H]1c1ccccc1 [Tranylcypromine hydrochloride] | 130 ± 22
C[C@@H]1O[C@@H](O[C@H]2C[C@@H](O)[C@]3(CO)[C@H]4[C@H](O)C[C@]5(C)[C@@H](C6=CC(=O)OC6)CC[C@]5(O)[C@@H]4CC[C@]3(O)C2)[C@H](O)[C@H](O)[C@H]1O [Ouabain] | 52.8 ± 8.2
CCCN(CCC)C1CCc2cccc(O)c2C1 (stereo not drawn) [8-Hydroxy-DPAT hydrobromide] | 121 ± 11
CN1CCc2cc3c(cc2C1C1OC(=O)c2c1ccc1c2OCO1)OCO3 (single isomer, unassigned; (+)) [(+)-Bicuculline] | 141 ± 54
COC(=O)[C@@H](N)CCCNC(=N)N[N+](=O)[O-] [L-NAME hydrochloride] | 81.5 ± 24
O=[N+]([O-])c1cc(O)c(O)c([N+](=O)[O-])c1 | 80.4 ± 42
COc1ccc2[nH]cc(C3=CCNCC3)c2c1 | 105 ± 28
COc1ccc(-n2nc(C(F)(F)F)cc2-c2ccc(Cl)cc2)cc1 | 117 ± 22
C=CCN1CC[C@]2(C)c3cc(O)ccc3C[C@H]1C2C (single isomer, unassigned; (+)) | 97.7 ± 5.9
CC[C@@H](CO)NC(=O)[C@@H]1C=C2c3cccc4[nH]cc(c34)C[C@H]2N(C)C1 [Methylergometrine maleate] | 177 ± 41
O=C1Nc2cc(Cl)c(Cl)cc2N2CCNCC12 (stereo not drawn) | 176 ± 7.8
C[N+]1(C)CCc2cc3c(cc2C1C1OC(=O)c2c1ccc1c2OCO1)OCO3 (single isomer, unassigned; (-)) [(-)-Bicuculline methobromide] | 131 ± 20
CCCN[C@@H]1CCc2c(OC)cccc2[C@@H]1C [(+)-AJ 76 hydrochloride] | 66.5 ± 24
CCCCCCC[n+]1ccc(-c2cc[n+](CCCCCCC)cc2)cc1 [DHBP dibromide] | 86.1 ± 44
CC(=O)[C@H]1CC[C@H]2[C@@H]3CC[C@H]4C[C@](C)(O)CC[C@]4(C)[C@H]3CC[C@]12C [Ganaxolone] | 147 ± 17
CN(C)c1ccc(/C=C2\CCCN=C2c2cccnc2)cc1 [DMAB-anabaseine dihydrochloride] | 97.4 ± 15

Structure (SMILES) | parasite growth [%]
CCC[C@@H]1CC2=CC(=O)CC[C@]2(C)[C@H]2CC[C@@]3(C)[C@@H](CC[C@@]3(O)CCC(=O)O)[C@H]12 | 75.2 ± 19
CC(C)n1cnc2c(C(=O)N[C@H]3CN4CCC3CC4)cc(Cl)cc21 | 71.5 ± 9.6
C=CCN1C[C@H](C)N([C@H](c2ccc(C(=O)N(CC)CC)cc2)c2cccc(OC)c2)C[C@H]1C | 42.5 ± 3.7
CN1[C@@H]2C[C@@H](OC(=O)[C@H](CO)c3ccccc3)C[C@H]1[C@@H]1O[C@@H]12 [Scopolamine hydrobromide] | 83.5 ± 48
C=C(C)[C@H]1CN[C@H](C(=O)O)[C@H]1CC(=O)O [Kainic acid] | 58.7 ± 12
O=C1NCN(c2ccccc2)C12CCN(CC1COc3ccccc3O1)CC2 (stereo not drawn) [Spiroxatrine] | 140.8 ± 0.7
CO[C@]12C[C@@H](COC(=O)c3cncc(Br)c3)CN(C)[C@@H]1Cc1cn(C)c3cccc2c13 [Nicergoline] | 126 ± 5.7
COc1cc2c(cc1O)C(CCc1ccc(Cl)cc1)N(C)CC2 (stereo not drawn) | 58.7 ± 22
O=C1CCCN1CC#CCN1CCCC1 [Oxotremorine sesquifumarate] | 92 ± 32
Cc1ccc(C[N+](C)(C)C)o1 [5-Methylfurmethiodide] | 100 ± 6.6
CN(C(=O)Cc1ccccc1)C(CN1CCCC1)c1ccccc1 (stereo not drawn) [N-MPPP Hydrochloride] | 112.4 ± 0.63
c1ccc2c(c1)OCC(C1=NCCN1)O2 (stereo not drawn) [Idazoxan hydrochloride] | 111 ± 8.1
O=C(CCCN1CCC2(CC1)C(=O)NCN2c1ccccc1)c1ccc(F)cc1 [Spiperone hydrochloride] | 99.8 ± 36
CC12NC(Cc3ccccc31)c1ccccc12 (single isomer, unassigned; (+)) [(+)-MK 801 maleate] | 123 ± 15
CCOC(=O)c1ncn2c1CN(C)C(=O)c1cc(N=[N+]=[N-])ccc1-2 | 60 ± 14
NC(C(=O)O)c1nn[nH]n1 (racemic) [(RS)-(Tetrazol-5-yl)glycine] | 146 ± 30
FC(F)(F)c1cccc(C2=CCN(CCc3ccc4ccccc4c3)CC2)c1 [Xaliproden hydrochloride] | 159.2 ± 1.1
CC1=NN=C(c2ccc(N)cc2)c2cc3c(cc2C1)OCO3 | 47.2 ± 4.7
Cc1[nH]c2ccc(Cl)cc2c1C1=CCNCC1 | 129 ± 8.1
